Results as given in the supplement of paper PMC10849652.
About 7,900 targets were measured; listed, in parts, are those with a hit and a random draw of the rest. About 0.6% of all pairs of compound and target were hits. Values without a mark were called inactive.

These targets were tested with Cc1cc(SCc2sc(-c3ccc(C(F)(F)F)cc3)nc2C)ccc1OCC(=O)O (assay: log2 fold change, soluble protein after heating vs DMSO (PISA); higher = thermal stabilisation; K562 cells, 10 uM, 30 min; active = over 0.2 and 3.5 SD of the protein, either way, in both replicates (recomputed)).
How it was run: (§1)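 K562 cells at 2×10^6 cells/mL were treated with 10 μM compound for 30 min. Aliquots were heated for 3 min across 48°C-58°C, pooled, and extracted in PBS with 0.5% NP-40 at 4°C; soluble protein was the supernatant after 21,000xg for 90 min. Soluble protein was quantified by TMTpro 16plex LC-MS/MS with channel sums equalised, and reported as log2 fold change in thermal stability against DMSO controls, with values from duplicates.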

Sequence of UniProt Q14203 (Q14203 whole entry, looked up): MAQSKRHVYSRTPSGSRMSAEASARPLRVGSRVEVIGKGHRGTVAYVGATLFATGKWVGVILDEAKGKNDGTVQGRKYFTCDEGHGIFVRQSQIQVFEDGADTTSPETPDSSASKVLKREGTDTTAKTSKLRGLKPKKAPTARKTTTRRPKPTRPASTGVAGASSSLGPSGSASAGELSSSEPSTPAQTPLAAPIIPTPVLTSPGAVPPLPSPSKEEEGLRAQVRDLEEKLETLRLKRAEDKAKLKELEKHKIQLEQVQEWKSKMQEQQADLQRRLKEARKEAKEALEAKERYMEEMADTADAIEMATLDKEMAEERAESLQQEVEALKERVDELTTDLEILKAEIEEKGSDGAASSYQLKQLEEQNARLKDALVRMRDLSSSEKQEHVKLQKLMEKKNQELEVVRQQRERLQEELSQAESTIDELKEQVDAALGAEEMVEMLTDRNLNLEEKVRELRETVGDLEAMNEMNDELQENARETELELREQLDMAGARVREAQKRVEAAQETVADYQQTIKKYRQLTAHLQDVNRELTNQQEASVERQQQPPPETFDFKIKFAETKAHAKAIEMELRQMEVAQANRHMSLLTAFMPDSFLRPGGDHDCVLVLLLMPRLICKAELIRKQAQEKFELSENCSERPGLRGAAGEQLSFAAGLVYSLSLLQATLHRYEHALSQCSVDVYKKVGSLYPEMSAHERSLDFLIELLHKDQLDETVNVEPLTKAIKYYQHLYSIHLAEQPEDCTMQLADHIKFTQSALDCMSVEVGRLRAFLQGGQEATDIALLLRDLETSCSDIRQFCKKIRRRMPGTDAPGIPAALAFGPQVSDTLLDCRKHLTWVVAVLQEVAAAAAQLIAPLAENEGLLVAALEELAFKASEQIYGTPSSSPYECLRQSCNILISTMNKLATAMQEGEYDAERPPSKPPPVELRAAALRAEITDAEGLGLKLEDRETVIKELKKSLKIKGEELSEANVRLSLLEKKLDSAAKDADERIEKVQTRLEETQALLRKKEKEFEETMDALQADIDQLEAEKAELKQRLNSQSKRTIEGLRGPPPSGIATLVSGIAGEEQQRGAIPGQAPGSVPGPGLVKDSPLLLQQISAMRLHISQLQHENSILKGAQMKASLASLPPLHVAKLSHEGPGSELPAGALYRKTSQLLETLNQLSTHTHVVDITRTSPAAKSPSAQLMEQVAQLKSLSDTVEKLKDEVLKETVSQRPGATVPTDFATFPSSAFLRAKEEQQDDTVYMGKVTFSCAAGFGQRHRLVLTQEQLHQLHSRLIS
Sequence of UniProt Q04637 (Q04637 whole entry, looked up): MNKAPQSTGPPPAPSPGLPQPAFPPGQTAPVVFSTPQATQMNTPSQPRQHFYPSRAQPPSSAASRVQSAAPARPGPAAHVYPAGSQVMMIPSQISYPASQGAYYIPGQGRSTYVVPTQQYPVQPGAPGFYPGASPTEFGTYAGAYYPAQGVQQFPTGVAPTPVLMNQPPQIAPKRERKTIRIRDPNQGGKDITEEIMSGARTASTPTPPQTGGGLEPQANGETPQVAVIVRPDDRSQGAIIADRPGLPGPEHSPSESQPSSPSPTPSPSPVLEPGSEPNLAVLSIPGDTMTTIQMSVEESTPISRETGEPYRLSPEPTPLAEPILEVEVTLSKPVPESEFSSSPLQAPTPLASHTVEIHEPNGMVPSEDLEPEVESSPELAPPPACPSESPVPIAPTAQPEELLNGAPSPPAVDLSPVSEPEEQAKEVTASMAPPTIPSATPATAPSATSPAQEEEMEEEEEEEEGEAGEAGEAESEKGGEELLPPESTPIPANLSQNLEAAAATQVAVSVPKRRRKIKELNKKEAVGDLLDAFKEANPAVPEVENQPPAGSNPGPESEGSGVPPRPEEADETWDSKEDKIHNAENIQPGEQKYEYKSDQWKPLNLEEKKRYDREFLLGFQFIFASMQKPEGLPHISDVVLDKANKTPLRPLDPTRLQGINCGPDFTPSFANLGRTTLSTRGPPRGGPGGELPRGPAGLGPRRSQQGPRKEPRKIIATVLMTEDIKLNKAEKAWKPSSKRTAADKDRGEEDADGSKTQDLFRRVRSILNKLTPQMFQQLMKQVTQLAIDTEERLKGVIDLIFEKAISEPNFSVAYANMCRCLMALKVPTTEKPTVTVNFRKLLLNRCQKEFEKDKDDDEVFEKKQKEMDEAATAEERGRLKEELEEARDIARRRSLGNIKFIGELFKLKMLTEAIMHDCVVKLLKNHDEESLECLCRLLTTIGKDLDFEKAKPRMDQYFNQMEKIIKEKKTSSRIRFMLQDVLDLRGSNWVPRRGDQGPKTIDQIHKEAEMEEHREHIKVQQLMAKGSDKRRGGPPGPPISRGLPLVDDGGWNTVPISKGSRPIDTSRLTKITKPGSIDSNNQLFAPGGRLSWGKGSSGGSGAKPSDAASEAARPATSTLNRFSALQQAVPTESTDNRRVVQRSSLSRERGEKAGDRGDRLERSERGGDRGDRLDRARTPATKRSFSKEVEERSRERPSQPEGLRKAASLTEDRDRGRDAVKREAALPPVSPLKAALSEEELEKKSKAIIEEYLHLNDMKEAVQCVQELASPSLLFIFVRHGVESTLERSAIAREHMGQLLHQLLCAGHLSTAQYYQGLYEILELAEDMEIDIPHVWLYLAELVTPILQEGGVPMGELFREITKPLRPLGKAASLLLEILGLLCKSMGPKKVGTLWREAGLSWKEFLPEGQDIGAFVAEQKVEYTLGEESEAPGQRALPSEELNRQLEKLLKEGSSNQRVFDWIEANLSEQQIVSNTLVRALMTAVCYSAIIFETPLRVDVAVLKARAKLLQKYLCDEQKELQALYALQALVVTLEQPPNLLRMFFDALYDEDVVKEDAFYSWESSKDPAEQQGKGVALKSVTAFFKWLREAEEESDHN
Sequence of UniProt P18074 (P18074 whole entry, looked up): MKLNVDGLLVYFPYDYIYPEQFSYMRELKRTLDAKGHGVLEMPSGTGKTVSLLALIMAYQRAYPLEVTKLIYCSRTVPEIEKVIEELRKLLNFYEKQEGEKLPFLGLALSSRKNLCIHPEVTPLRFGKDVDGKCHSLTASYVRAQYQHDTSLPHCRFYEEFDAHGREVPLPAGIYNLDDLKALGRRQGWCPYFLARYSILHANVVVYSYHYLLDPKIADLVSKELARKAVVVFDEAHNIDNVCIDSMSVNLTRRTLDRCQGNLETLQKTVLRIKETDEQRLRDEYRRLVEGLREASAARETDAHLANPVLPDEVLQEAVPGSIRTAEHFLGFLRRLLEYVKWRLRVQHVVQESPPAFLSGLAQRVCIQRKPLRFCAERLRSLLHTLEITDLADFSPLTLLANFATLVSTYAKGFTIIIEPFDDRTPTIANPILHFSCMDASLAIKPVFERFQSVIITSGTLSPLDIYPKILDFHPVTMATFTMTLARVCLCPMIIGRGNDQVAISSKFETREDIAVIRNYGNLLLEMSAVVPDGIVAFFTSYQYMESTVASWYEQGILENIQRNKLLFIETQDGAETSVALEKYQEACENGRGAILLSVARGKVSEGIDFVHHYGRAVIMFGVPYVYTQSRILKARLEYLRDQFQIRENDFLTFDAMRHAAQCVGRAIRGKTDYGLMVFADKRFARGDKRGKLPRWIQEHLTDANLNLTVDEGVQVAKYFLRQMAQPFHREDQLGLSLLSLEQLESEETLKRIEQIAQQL
Sequence of UniProt Q9UBQ6 (Q9UBQ6 whole entry, looked up): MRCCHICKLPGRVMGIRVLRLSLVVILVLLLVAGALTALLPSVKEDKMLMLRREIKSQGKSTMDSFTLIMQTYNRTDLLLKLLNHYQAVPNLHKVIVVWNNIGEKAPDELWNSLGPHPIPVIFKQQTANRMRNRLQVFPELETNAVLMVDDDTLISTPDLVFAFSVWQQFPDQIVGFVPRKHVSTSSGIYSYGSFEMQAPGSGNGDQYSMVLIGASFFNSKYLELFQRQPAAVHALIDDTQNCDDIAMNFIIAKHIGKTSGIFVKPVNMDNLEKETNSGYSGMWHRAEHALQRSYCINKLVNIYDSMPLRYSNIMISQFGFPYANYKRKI
Sequence of UniProt Q14118 (Q14118 whole entry, looked up): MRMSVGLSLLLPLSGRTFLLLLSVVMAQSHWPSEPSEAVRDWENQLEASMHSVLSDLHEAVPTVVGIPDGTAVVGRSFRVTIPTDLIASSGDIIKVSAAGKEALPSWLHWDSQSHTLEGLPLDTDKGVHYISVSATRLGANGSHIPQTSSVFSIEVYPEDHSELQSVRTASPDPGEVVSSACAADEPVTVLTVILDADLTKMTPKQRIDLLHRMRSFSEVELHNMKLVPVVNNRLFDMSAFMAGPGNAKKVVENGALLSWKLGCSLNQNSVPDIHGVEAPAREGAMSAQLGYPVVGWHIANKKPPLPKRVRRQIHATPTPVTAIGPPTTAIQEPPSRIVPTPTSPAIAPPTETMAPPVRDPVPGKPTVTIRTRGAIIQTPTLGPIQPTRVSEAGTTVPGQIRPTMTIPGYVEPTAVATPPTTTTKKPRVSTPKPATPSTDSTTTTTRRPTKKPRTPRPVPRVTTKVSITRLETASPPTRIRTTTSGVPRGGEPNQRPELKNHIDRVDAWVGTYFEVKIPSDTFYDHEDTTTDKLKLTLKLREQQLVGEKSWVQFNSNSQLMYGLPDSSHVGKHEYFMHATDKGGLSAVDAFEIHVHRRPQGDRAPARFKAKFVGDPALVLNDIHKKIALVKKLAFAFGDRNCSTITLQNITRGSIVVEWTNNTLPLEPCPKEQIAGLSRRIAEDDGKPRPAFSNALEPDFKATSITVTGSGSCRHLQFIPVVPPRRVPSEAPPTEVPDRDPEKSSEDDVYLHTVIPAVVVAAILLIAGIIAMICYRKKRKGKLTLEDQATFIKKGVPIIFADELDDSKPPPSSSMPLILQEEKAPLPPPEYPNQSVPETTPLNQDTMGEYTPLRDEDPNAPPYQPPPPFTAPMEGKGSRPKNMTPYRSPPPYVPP
Sequence of UniProt P00374 (P00374 whole entry, looked up): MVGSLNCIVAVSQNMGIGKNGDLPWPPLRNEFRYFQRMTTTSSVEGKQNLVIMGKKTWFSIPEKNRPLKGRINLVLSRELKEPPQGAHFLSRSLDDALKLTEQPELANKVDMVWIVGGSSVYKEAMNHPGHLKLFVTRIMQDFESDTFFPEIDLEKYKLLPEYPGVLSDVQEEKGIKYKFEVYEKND

Point of comparison: CUEDC2 (UniProt Q9H467), log2 fold change 0.012. Against it:
- DAG1 (UniProt Q14118) — within 0.2 log units, -0.032
- DHX40 (UniProt Q8IX18) — within 0.2 log units, 0.01
- EDC4 (UniProt Q6P2E9) — within 0.2 log units, 0.033
- FAM118A (UniProt Q9NWS6) — within 0.2 log units, 0.097
- DTNBP1 (UniProt Q96EV8) — within 0.2 log units, 0.022
- DDX46 (UniProt Q7L014) — higher, 0.235
- EED, A0A5F9ZI63 — within 0.2 log units, -0.013
- FAM117A (UniProt Q9C073) — within 0.2 log units, 0.067
- DNTTIP2 (UniProt Q5QJE6) — within 0.2 log units, 0.052
- EEA1 (UniProt Q15075) — within 0.2 log units, -0.04
- DBR1 (UniProt Q9UK59) — within 0.2 log units, 0.01
- DOHH (UniProt Q9BU89) — within 0.2 log units, 0.022
- CTSA (UniProt P10619) — within 0.2 log units, 0.003
- DTYMK (UniProt P23919) — within 0.2 log units, -0.009
- DAB2 (UniProt P98082) — within 0.2 log units, 0.069
- EXTL2 (UniProt Q9UBQ6) — within 0.2 log units, -0.046
- DDOST (UniProt P39656) — within 0.2 log units, -0.016
- DDX39A (UniProt O00148) — within 0.2 log units, 0.05
- DTWD1 (UniProt Q8N5C7) — the same, 0.012
- DHFR (UniProt P00374) — within 0.2 log units, 0.048
- DPYSL2 (UniProt Q16555) — within 0.2 log units, 0.082
- CTSV (UniProt O60911) — within 0.2 log units, -0.04
- EFCAB14 (UniProt O75071) — within 0.2 log units, -0.006
- CTNNB1 (UniProt P35222) — within 0.2 log units, -0.024
- EIF4G1 isoform 8 (UniProt Q04637) — within 0.2 log units, 0.149
- ERCC2 (UniProt P18074) — within 0.2 log units, 0.08
- DPH5 isoform 5 (UniProt Q9H2P9) — within 0.2 log units, -0.01
- ELOC (UniProt Q15369) — within 0.2 log units, -0.015
- DNAH10 (UniProt Q8IVF4) — within 0.2 log units, -0.082
- FAM50A (UniProt Q14320) — within 0.2 log units, 0.092
- DHCR7 (UniProt Q9UBM7) — within 0.2 log units, 0.051
- DDB1 (UniProt Q16531) — within 0.2 log units, -0.037
- EMD (UniProt P50402) — within 0.2 log units, 0.015
- EHBP1L1 (UniProt Q8N3D4) — within 0.2 log units, 0.115
- EHD2 (UniProt Q9NZN4) — within 0.2 log units, 0.002
- DHCR24 (UniProt Q15392) — within 0.2 log units, -0.063
- DCTN1 isoform 4 (UniProt Q14203) — within 0.2 log units, 0.111

What follows are targets tested with Cc1ccc(-n2nc(C(C)(C)C)cc2NC(=O)Nc2ccc(OCCN3CCOCC3)c3ccccc23)cc1 [doramapimod] in the same assay as above.
How it was run: as §1

Point of comparison: EHD2 (UniProt Q9NZN4), log2 fold change 0. Against it:
- DAG1 (UniProt Q14118) — within 0.2 log units, -0.001
- DHX40 (UniProt Q8IX18) — within 0.2 log units, 0.065
- EDC4 (UniProt Q6P2E9) — within 0.2 log units, 0.005
- FAM118A (UniProt Q9NWS6) — within 0.2 log units, -0.02
- DTNBP1 (UniProt Q96EV8) — within 0.2 log units, -0.009
- DDX46 (UniProt Q7L014) — within 0.2 log units, -0.087
- EED, A0A5F9ZI63 — within 0.2 log units, 0.028
- FAM117A (UniProt Q9C073) — within 0.2 log units, 0.017
- DNTTIP2 (UniProt Q5QJE6) — within 0.2 log units, 0.129
- EEA1 (UniProt Q15075) — within 0.2 log units, 0.002
- DBR1 (UniProt Q9UK59) — within 0.2 log units, 0.02
- DOHH (UniProt Q9BU89) — within 0.2 log units, 0.005
- CTSA (UniProt P10619) — within 0.2 log units, 0.009
- DTYMK (UniProt P23919) — within 0.2 log units, -0.025
- DAB2 (UniProt P98082) — within 0.2 log units, 0.022
- EXTL2 (UniProt Q9UBQ6) — within 0.2 log units, -0.01
- DDOST (UniProt P39656) — within 0.2 log units, 0.005
- DDX39A (UniProt O00148) — within 0.2 log units, -0.069
- DTWD1 (UniProt Q8N5C7) — within 0.2 log units, 0.009
- DHFR (UniProt P00374) — within 0.2 log units, 0.179
- DPYSL2 (UniProt Q16555) — within 0.2 log units, 0.069
- CTSV (UniProt O60911) — within 0.2 log units, -0.005
- EFCAB14 (UniProt O75071) — within 0.2 log units, -0.01
- CTNNB1 (UniProt P35222) — within 0.2 log units, 0.047
- EIF4G1 isoform 8 (UniProt Q04637) — within 0.2 log units, 0.032
- ERCC2 (UniProt P18074) — within 0.2 log units, 0.031
- DPH5 isoform 5 (UniProt Q9H2P9) — within 0.2 log units, -0.025
- ELOC (UniProt Q15369) — within 0.2 log units, 0.012
- DNAH10 (UniProt Q8IVF4) — within 0.2 log units, -0.003
- CUEDC2 (UniProt Q9H467) — within 0.2 log units, -0.087
- FAM50A (UniProt Q14320) — within 0.2 log units, -0.061
- DHCR7 (UniProt Q9UBM7) — within 0.2 log units, 0.049
- DDB1 (UniProt Q16531) — within 0.2 log units, -0.033
- EMD (UniProt P50402) — within 0.2 log units, 0.018
- EHBP1L1 (UniProt Q8N3D4) — within 0.2 log units, -0.018
- DCTN1 isoform 4 (UniProt Q14203) — within 0.2 log units, 0.088

With DHCR24 (UniProt Q15392) the log2 fold change was 0.982 (active).
